Test results reported in PubChem BioAssay (NCI).
This is part of a sample that, as a whole, favours compounds with a hit. Of some 83,000 tested, about 20% had one in any assay.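 Note: values are percent growth. 100 is the growth of untreated cells, values between 100 and 0 indicate rising inhibition; between -100 and 0 indicates cell death.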 A number with no mark means an inactive call. Calls of active or inactive are those of the source. The calls were made as follows: active = growth percent below 10; inactive = the rest.

What was measured:
Assay in all cases: NCI-60 one-dose screen, 48 h (100 = growth as untreated, 0 = no growth, -100 = all killed)
Conditions in all cases: 10 µM
EKVX NSCLC = system: EKVX NSCLC
SN12C renal = system: SN12C renal
UO-31 renal = system: UO-31 renal
TK-10 renal = system: TK-10 renal
ACHN renal = system: ACHN renal
CAKI-1 renal = system: CAKI-1 renal
CCRF-CEM leukemia = system: CCRF-CEM leukemia
MOLT-4 leukemia = system: MOLT-4 leukemia
SR leukemia = system: SR leukemia
A498 renal = system: A498 renal

Compound	growth (EKVX NSCLC)	growth (SN12C renal)	growth (UO-31 renal)	growth (TK-10 renal)	growth (ACHN renal)	growth (CAKI-1 renal)	growth (CCRF-CEM leukemia)	growth (MOLT-4 leukemia)	growth (SR leukemia)	growth (A498 renal)
O=C(C[n+]1ccccc1)c1ccc2ccccc2c1	88.2%	93.8%	74%	102%	102%	96.7%	95.9%	96%	92.1%	–
COc1ccc(CN2CCC(N3CCCC3=O)c3cc(Cl)ccc32)cc1 (configuration not stated)	106%	99.5%	73.6%	108%	101%	114%	–	83%	84.2%	111%
O=C(/C=C/c1cc2ccccc2[nH]c1=O)c1ccc2c(c1)OCO2	95.9%	93.5%	63.7%	97.3%	103%	118%	–	66%	52.5%	97.6%
O=C(Cc1csc2nc(-c3ccc(Cl)cc3)cn12)N/N=C/c1ccccc1O	32.2%	61%	27.2%	57.1%	26.4%	34.5%	20.2%	10.5%	-11.5% (active)	–
CCOC(=O)CCC(NC(=O)c1ccc(N)cc1)C(=O)OCC (configuration not stated)	121%	103%	76.9%	102%	95.3%	123%	–	114%	121%	112%
COc1cc([C@@H]2c3cc4c(cc3C(Br)[C@H]3COC(=O)[C@H]23)OCO4)cc(OC)c1OC (some centres not stated)	22%	31%	8.5% (active)	54.2%	22.5%	12.3%	-15.5% (active)	–	–	–
COc1cc(/C=N/NC(=O)c2ccccc2Nc2ccnc(C(F)(F)F)c2)ccc1O	106%	122%	98.1%	147%	111%	-21.2% (active)	–	-89.5% (active)	-48.1% (active)	116%
CCN(CC)Cc1cc(Nc2ccnc3cc(Cl)ccc23)ccc1OC	97.2%	91.2%	55.9%	94.9%	97%	102%	69.1%	78.9%	83.2%	–
O=C(O)CN1C(=O)c2cccc3cccc(c23)C1=O	82.6%	95.4%	97.1%	114%	101%	89%	–	115%	112%	85.9%
Clc1ccccc1N=Cc1ccc2c(c1)OCO2	99.7%	92%	80%	107%	111%	93.6%	88.8%	87.9%	89%	102%
COc1ccc(-c2csc(NC(=O)CSc3nc(C)c(-c4ccccc4)n3Nc3ccccc3)n2)cc1	38.3%	42.1%	4.89% (active)	86.1%	59%	20%	28.3%	31.1%	40.7%	–
ClCCOCCn1cnc2c(Cl)nc(Cl)nc21	92.4%	63.3%	88%	92.7%	81.3%	-4.35% (active)	–	79.8%	41.5%	93.1%
O=[N+]([O-])c1cccc(-c2ncc(-c3ccc(Cl)cc3Cl)[nH]2)c1	91.5%	80.9%	60.4%	20.1%	-2.82% (active)	100%	–	22.1%	-36.6% (active)	104%
Nc1nc(N=Nc2ccc(O)cc2)cc(=O)[nH]1	91.4%	101%	93.6%	120%	105%	91.4%	97.5%	104%	94.3%	–
Nc1ccc2c(c1)Cc1cc(N)c(Br)cc1-2	46.8%	113%	76.9%	138%	87%	86.6%	82.1%	94.1%	–	–
O=C(NN1C(=O)CSC1c1ccc(Cl)cc1)c1cccnc1 (configuration not stated)	95.2%	131%	72.2%	107%	113%	98.2%	99.5%	–	–	–
CC(C)N(CCNc1nc(C(Cl)(Cl)Cl)nc2cc(Cl)ccc12)C(C)C	8.11% (active)	17.9%	-29% (active)	-84.3% (active)	-36.2% (active)	-84.1% (active)	-8.62% (active)	-21.4% (active)	-28.4% (active)	–
COc1cc(CNc2ccccc2C(=O)N2CCN(C(=O)c3cc(-c4cc(OC)c(OC)c(OC)c4)n4nc(-c5ccccc5)cc4n3)CC2)cc(OC)c1OC	63.6%	79.4%	19.1%	52.1%	51.8%	18.9%	58.8%	68%	8.84% (active)	-5.33% (active)
COc1ccc(Cl)cc1C(=O)Nc1nc2ccc(Cl)cc2s1	76.2%	91.7%	58.2%	127%	85.9%	84.4%	86.4%	95.6%	87.7%	–
O=c1[nH]c2ccc(Cl)cc2c2ccccc12	41.8%	87.8%	20.2%	81%	48.9%	43.2%	99.3%	119%	75.4%	–
CCCCC(CCCCCC(CCCC)NCc1ccc2c(c1)OCO2)NCc1ccc2c(c1)OCO2 (configuration not stated)	-75.2% (active)	-92.6% (active)	-100% (active)	-88% (active)	-100% (active)	-87.9% (active)	-32.8% (active)	-66.7% (active)	-64.8% (active)	–
COc1ccc(C2CC(c3ccc(N(C)C)cc3)=NN2c2ccc(S(N)(=O)=O)cc2)cc1 (configuration not stated)	28.4%	49.4%	32%	44.9%	35.2%	48.2%	49.4%	–	–	–
CCCCCCCCCCCCCCCCCC(=O)OCCCCCCC	90.8%	105%	87.6%	113%	107%	88%	85%	–	–	–
CCCCCCNC(=O)Oc1ccc(/C(=C(/CC)Cc2ccccc2)c2ccc(OCCN3CCCCC3)cc2)cc1	85.1%	80.7%	60.4%	93.7%	100%	96.9%	66.7%	55.2%	–	–
O=C(N/N=C/c1ccccc1O)C(O)(c1ccccc1)c1ccccc1	20%	66.3%	23.7%	53.9%	35.5%	23%	24.7%	31.2%	42.6%	–
O=C1/C(=C/c2ccc(Cl)cc2)SC(=Nc2ccc(Cl)cc2)N1Cc1nc2ccccc2[nH]1	64.5%	79.3%	37.5%	104%	91.9%	8.38% (active)	62.6%	57.3%	46.6%	–
CN(C)CCNC(=O)c1cccn2c(=O)c3cc4ccccc4cc3nc12	16.1%	7.89% (active)	18.2%	-29% (active)	14.7%	-2.45% (active)	–	-27.2% (active)	-29.9% (active)	-56.7% (active)
CCOC(=O)C1CCc2c(ccc3ccccc23)N1CCC#N (configuration not stated)	92.8%	98.7%	74.9%	116%	115%	80.2%	89.2%	77.9%	63%	–
Nc1cc2c(cc1Cl)-c1ccc([N+](=O)[O-])cc1/C2=N\O	66%	88.2%	33.3%	48.7%	63.3%	55.6%	28.7%	37.9%	10.8%	–
CN1CCC2(CC1)NC(=O)c1c(c3ccc(Cl)c(Cl)c3n1C)C2C#N (configuration not stated)	89%	64.3%	61.7%	98.7%	73.9%	-26.4% (active)	–	64.1%	39.4%	59.8%
